Source: PubChem BioAssay AID1445 (SRMLSC, 2008)
The whole screen tested about 220,000 compounds, of which about 910 (0.41%) were called active.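 How the source made its calls: active means primary inhibition above the hit cutoff, then over 50% inhibition at one or more dose response concentrations (cut at about 23% in these data, passing the limit was not always enough); inconclusive means conflicting primary data, or primary hits not chosen for dose response; inactive means low primary inhibition, or under 50% at every dose.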 The list comes from a sample in which actives are over-represented; it also holds similar structures and randomly drawn compounds. Potency and affinity values are given separately.

The compounds below were run against Aminopeptidase N (Plasmodium falciparum (isolate 3D7)) (UniProt O96935) (assay: P. falciparum M1AAP inhibitors, biochemical, fluorogenic H-Leu-NHMec substrate, 1536-well (AID 1445;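 further: plate controls were DMSO full reaction for no effect and no enzyme background for full effect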)). Conditions: recombinant M1AAP, H-Leu-NHMec fluorogenic kinetic assay; at 30 µM, hits give high values unless noted.
Chain of Aminopeptidase N (Plasmodium falciparum (isolate 3D7)) (O96935 whole entry, looked up): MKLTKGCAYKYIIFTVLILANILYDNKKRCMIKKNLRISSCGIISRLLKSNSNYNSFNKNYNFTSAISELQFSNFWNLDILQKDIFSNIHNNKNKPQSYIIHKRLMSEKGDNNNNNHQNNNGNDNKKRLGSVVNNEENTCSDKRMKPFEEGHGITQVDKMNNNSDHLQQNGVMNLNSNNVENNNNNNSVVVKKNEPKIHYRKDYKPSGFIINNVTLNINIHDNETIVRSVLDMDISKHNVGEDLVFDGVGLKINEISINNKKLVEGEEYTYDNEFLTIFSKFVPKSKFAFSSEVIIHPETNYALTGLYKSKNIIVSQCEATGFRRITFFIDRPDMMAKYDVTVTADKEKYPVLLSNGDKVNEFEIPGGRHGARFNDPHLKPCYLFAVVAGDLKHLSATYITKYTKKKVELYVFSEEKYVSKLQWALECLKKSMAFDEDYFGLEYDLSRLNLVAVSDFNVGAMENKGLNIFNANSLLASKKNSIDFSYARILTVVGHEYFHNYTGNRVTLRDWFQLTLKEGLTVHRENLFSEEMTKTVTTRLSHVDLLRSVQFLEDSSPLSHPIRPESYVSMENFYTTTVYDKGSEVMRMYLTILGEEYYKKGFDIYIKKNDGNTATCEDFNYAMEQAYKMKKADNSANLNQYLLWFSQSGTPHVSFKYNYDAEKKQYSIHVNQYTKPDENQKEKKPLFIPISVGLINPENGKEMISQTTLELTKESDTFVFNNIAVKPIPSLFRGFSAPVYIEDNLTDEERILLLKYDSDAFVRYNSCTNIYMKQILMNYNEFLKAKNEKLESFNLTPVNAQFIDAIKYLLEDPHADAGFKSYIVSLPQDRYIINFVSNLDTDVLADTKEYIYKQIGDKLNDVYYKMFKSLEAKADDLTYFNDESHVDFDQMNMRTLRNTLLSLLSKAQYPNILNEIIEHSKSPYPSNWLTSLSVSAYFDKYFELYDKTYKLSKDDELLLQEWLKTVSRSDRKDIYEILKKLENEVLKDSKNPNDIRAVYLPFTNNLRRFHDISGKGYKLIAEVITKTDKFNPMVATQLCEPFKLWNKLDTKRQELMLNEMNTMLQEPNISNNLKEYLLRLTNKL

SMILES	inhibition
CC(=O)N=c1sc2cc(C)ccc2n1C	3.39% (inactive)
O=C1N[C@@H](Cc2ccccc2)C(=O)N1CCN1CCOCC1	-7.62% (inactive)
CCOc1cc(/C=C2\SC(=O)N=C2N)ccc1O	22% (inactive)
COCc1cc(C)nc(N/N=C/c2ccc(-c3ccc(C(=O)O)c(Cl)c3)o2)c1C#N	15.5% (inactive)
Cn1c(SCC(=O)N2CCOCC2)nnc1-c1ccc(NC(=O)c2ccccc2F)cc1	3.9% (inactive)
CC1CCCCN1Cc1c(O)ccc2c(=O)c(-c3nc4ccccc4s3)c(N)oc12 (stereo not given)	17.1% (inactive)
Cc1c(NC(=O)C(C)OC(=O)/C=C/c2ccccc2)c(=O)n(-c2ccccc2)n1C (stereo not given)	-2.48% (inactive)
Cc1ccc(NC(=O)c2cc(C(C)(C)C)nn2Cc2ccccc2)cc1	5.05% (inactive)
CCN(CC)Cc1c(O)c(Cl)cc2c(C)c(C)c(=O)oc12	23.6% (active)
CN(C)c1ccc(NC(=O)CSc2nc(N)c(C(=O)Nc3ccc(N(C)C)cc3)s2)cc1	-0.46% (inactive)
C=CCNC(=S)Nc1ccc(C(N)=O)cc1	4.91% (inactive)
CCCOC(=O)c1ccc(Cl)c(NC(=O)c2cccnc2)c1	8.87% (inactive)
O=C(O)C1C2C=CC(C2)C1C(=O)NCc1cccnc1 (stereo not given)	2.34% (inactive)
NS(=O)(=O)c1ccc(-c2ccc(/C=N/NC(=O)c3ccc([N+](=O)[O-])cc3)o2)cc1	2.02% (inactive)
COc1ccc(NC(=O)CSc2ccc(-c3cccs3)nn2)c(OC)c1	4.92% (inactive)
C/C(=N\NC(=O)c1ccc(-c2ccccc2)cc1)C1C(=O)c2ccccc2C1=O	-1.49% (inactive)
O=C(Cn1nnc2ccccc21)Nc1ccccc1[N+](=O)[O-]	-1.91% (inactive)
[2H]c1c([2H])c([2H])c(-c2nc(N3CCCCCC3)sc2C(=O)c2ccccc2)c([2H])c1[2H]	6.9% (inactive)
CCN(CC)c1nc2ccccc2nc1-n1nc(C)cc1C	25.1% (active)
NC(=O)c1c(NC(=O)COC(=O)c2ccc(S(=O)(=O)Nc3ccccc3)cc2)sc2c1CCCC2	6.65% (inactive)
COc1ccc(C(c2c(C)n(C)n(-c3ccccc3)c2=O)c2c(C)n(C)n(-c3ccccc3)c2=O)cc1O	2.02% (inactive)
COc1cccc(C(=O)Nn2c(C)nnc2-n2nc(C)cc2C)c1	8.95% (inactive)
Cc1ccc(NC(=O)N2CCN(S(=O)(=O)c3ccccc3)CC2)cc1	-1.89% (inactive)
C/C(=N\O)c1cc(Cl)cc(Cl)c1O	10.5% (inactive)
NC(=O)N/N=C/c1cn(-c2ccccc2)nc1-c1cccs1	4.92% (inactive)
CCOC(=O)c1ccc(NC(=O)CSc2nccn2C)cc1	13.7% (inactive)
Cc1ccc2c(c1)-c1c(cnn1CC(=O)N1CCCN(Cc3ccccc3F)C1)CO2	26.4% (active)

SMILES	inhibition
Cc1c(Cl)cccc1N1C(=O)CC(NNC(=O)c2cccnc2)C1=O (stereo not given)	8.09% (inactive)
Nc1cccc(-c2nc3ccc(N)cc3s2)c1	8.49% (inactive)
CCC(CC)NC(=O)c1cccc(Br)c1	4.75% (inactive)
C=CCNC(NC(=O)c1ccccc1)(C(=O)OCC)C(F)(F)F (stereo not given)	-7.27% (inactive)
O=C(N/N=C/c1cccc([N+](=O)[O-])c1)c1cc(-c2ccc3c4c(cccc24)CC3)n[nH]1	6.89% (inactive)
O=C(NCCc1nc2ccccc2[nH]1)c1ccco1	-3.58% (inactive)
N#Cc1cc(C(=O)c2cc(F)ccc2O)cn(Cc2ccccc2)c1=O	7.68% (inactive)
CCc1nn(CCCC(=O)N2CCc3ccccc3C2)c(=O)c2cc3occc3n12	23.8% (active)
Nc1nc(SCC(=O)Nc2cc(-c3ccccc3)nn2-c2ccccc2)n[nH]1	26.4% (active)
CCOc1ccccc1NC(=S)N1CCCc2ccccc21	2.13% (inactive)
Cc1cc(C)n(-c2nc3c(c(=O)[nH]c(=O)n3C)n2Cc2cccc(Br)c2)n1	6.71% (inactive)
O=C(COc1ncnc2ccccc12)N1CCN(S(=O)(=O)c2ccc(Cl)cc2)CC1	-2.49% (inactive)
Cn1nnnc1SCC(=O)Nc1c(Cl)cccc1Cl	-11.1% (inactive)
COc1cc(C)c(S(=O)(=O)NC2CC(C)(C)NC(C)(C)C2)cc1C	-4.25% (inactive)
COc1ccc(-c2cc(C(=O)NCc3ccccc3)no2)cc1OC	-1.3% (inactive)
O=C1NCCN(Cc2cccc(Oc3ccccc3)c2)C1CC(=O)N1CCCCO1 (stereo not given)	1.7% (inactive)
CCc1nn(C(C)C(=O)N2CCc3ccccc3C2)c(=O)c2cc3occc3n12 (stereo not given)	2.28% (inactive)
Cc1cc2oc(=O)cc(CN3CCC(C)CC3)c2c(C)c1Cl	8.55% (inactive)
Cc1ccc(NC(=O)NC2=NN(c3ccccc3)C(=O)/C2=C2/CCCN2C)cc1	8.56% (inactive)
O=C(CN1CCOCC1)Nc1c(-c2ccccc2)c2cc(Br)ccc2[nH]c1=O	28.2% (active)
COc1ccc(CNC(=S)NC(C)CCc2ccccc2)cc1 (stereo not given)	-0.16% (inactive)
O=C(O)c1cc(-c2ccco2)nc2ccccc12	5.44% (inactive)
Cc1ccc2[nH]c(=O)c(CN3CCCCC3)c(-c3ccccc3)c2c1	-7.69% (inactive)
CC1(C)CC(=O)C2=C(C1)Nc1cc(C(=O)c3ccccc3)ccc1NC2c1ccccn1 (stereo not given)	18.1% (inactive)
CCOC(=O)CN(C(=O)CNC(=O)c1ccco1)C(C(=O)NC1CCCCC1)c1cccs1 (stereo not given)	2.4% (inactive)
CCOc1ccc(S(=O)(=O)Nc2ccc(C(=O)NN)cc2)cc1	4.26% (inactive)
CCOc1cc(/C=C2\C(=O)N(c3nc(-c4ccc(Br)cc4)cs3)N=C2c2ccccc2)ccc1O	15.7% (inactive)

SMILES	inhibition
CCOc1ccccc1-n1c(COc2ccccc2)nnc1SCC(N)=O	6.25% (inactive)
O=C(COc1ccccc1[N+](=O)[O-])Nc1cccnc1	7.9% (inactive)
Cc1[nH]n(-c2cccc(Cl)c2)c(=O)c1-c1ccccc1	13.4% (inactive)
c1ccc(Oc2cccc(NC3=NCCC3)c2)cc1	29.3% (active)
CN(CC(=O)Nc1ccccc1C(=O)N1CCCC1)S(=O)(=O)c1ccc(Br)cc1	-0.21% (inactive)
Cc1cc(C)c(/C=C(\C#N)S(=O)(=O)c2ccccc2)[nH]1	-6.03% (inactive)
CC(C)C(C)(C#N)NC(=O)CSc1nc2scc(-c3ccco3)c2c(=O)n1-c1ccccc1 (stereo not given)	24.4% (active)
COc1ccc([N+](=O)[O-])cc1N(CC(O)CN1CCCCC1)S(=O)(=O)c1ccc(C)cc1 (stereo not given)	8.41% (inactive)
O=C(Cc1cccs1)Nn1c(Cc2cccs2)nc2ccccc2c1=O	10.8% (inactive)
COC(=O)c1ccc(COc2ccccc2/C=N/NS(=O)(=O)c2ccccc2)cc1	3.52% (inactive)
CCCc1c(C(=O)NNc2cc(C(F)(F)F)ccc2Cl)cnn1-c1ccccc1	-1.62% (inactive)
CC(=O)Nc1ccc(/C=N/NC(=O)c2cc3cc(C)ccc3nc2C)cc1	2.63% (inactive)
CCc1cccc(CC)c1NC(=O)c1ccc(-n2cncn2)nc1	3.55% (inactive)
COCc1[nH]nc2c1C(c1ccsc1)C(C#N)=C(N)O2 (stereo not given)	1.23% (inactive)
Cn1c(SCC(=O)Nc2nccs2)nnc1C12CC3CC(CC(C3)C1)C2	6.61% (inactive)
COc1cccc(C(=O)Nc2cc(C(=O)NCCc3ccccc3)ccc2Cl)c1	24.9% (active)
Cc1cccc(C)c1NC(=O)CSc1nnc(-c2ccco2)c(-c2ccco2)n1	17.6% (inactive)
CCC(=O)N/C(N)=N/c1nc(C)c2cc(C)c(C)cc2n1	7.6% (inactive)
Cc1ccc(S(=O)(=O)NN2C(=O)/C(=C/c3ccccn3)SC2=S)cc1	17.4% (inactive)
O=C(NCCCc1ccccc1)C1CC(=O)N(c2ccc3c(c2)OCCO3)C1 (stereo not given)	2.32% (inactive)
Cc1cccc(-c2cc(N)n(-c3ccccc3)n2)c1	15.4% (inactive)
CCCCn1c(NS(=O)(=O)c2ccc(C)cc2)c(S(=O)(=O)c2ccccc2)c2nc3ccccc3nc21	11.6% (inactive)
COc1ccc(NS(=O)(=O)c2ccc(C)cc2)c([N+](=O)[O-])c1	3.88% (inactive)
O=C1NCCCC1C(=O)N/N=C/c1ccccc1O (stereo not given)	9.72% (inactive)
NC(=O)N/N=C/c1cc(Br)ccc1OC(=O)c1ccccc1	6.38% (inactive)
CC(/C=C1\SC(=S)N(NC(=O)c2ccccc2C)C1=O)=C\c1ccccc1	4.17% (inactive)
O=C1NCCCc2nonc21	0.35% (inactive)

SMILES	inhibition
CC(C)(C)NC(=O)COC(=O)c1nsc(Cl)c1Cl	0.52% (inactive)
CC1CCc2nc3ccc(S(=O)(=O)N4CCC(C(=O)NC5CCCC5)CC4)cc3c(C(=O)O)c2C1 (stereo not given)	23.4% (active)
COCCNC(=O)CN(C(=O)Cn1nnc2ccccc21)c1ccccc1	6.84% (inactive)
Cc1cc(C)nc(N2CCC(C(=O)NCCc3ccc(F)cc3)CC2)n1	3.16% (inactive)
CC1=C(C#N)C(=O)NC(=O)/C1=C/c1ccc(-c2ccc(S(N)(=O)=O)cc2)o1	28.5% (inactive)
O=C(NCc1ccc2c(c1)OCO2)C1CCCN1C(=O)Nc1ccc(F)cc1 (stereo not given)	11.2% (inactive)
O=C(O)CC/C(=C\c1ccc(Cl)c([N+](=O)[O-])c1)c1nc2ccccc2s1	15.7% (inactive)
Cn1c(C(O)C(O)c2ccccc2)nc2ccccc21 (stereo not given)	-1.04% (inactive)
CC1=NOC(=O)/C1=C/c1ccc(-c2ccc(Cl)cc2)o1	5.39% (inactive)
O=C(/C=C/c1cccs1)NC(=S)Nc1ccccc1	22% (inactive)
CC(C)C(=O)N(c1ccc2oc(=O)sc2c1)S(=O)(=O)c1cccs1	6.95% (inactive)
NC(=O)c1cccc(CC(=O)c2ccccc2)c1	8.26% (inactive)
O=C(NCc1ccccc1)c1ccc2c(c1)C(=O)N(Cc1ccncc1)C2=O	-0.3% (inactive)
Cc1cc(C)n(-c2ccc(F)cc2)c(=O)c1C#N	3.92% (inactive)
Cc1ccc2nc(-c3ccc(NC(=O)COCC(=O)O)cc3)sc2c1	14.2% (inactive)
CCOCc1nnc(NC(=O)c2ccc(NC(C)=O)cc2)s1	1.45% (inactive)
CCOC(=O)c1csc(NC(=O)c2ccc(OC)c(OC)c2)n1	1.77% (inactive)
COc1ccc(/C=N/NC(=O)CSCC(=O)Nc2ccccc2)cc1	0.01% (inactive)
O=C(Cc1ccccc1)NS(=O)(=O)c1ccc(N=NN2CCOCC2)cc1	12.9% (inactive)
N#C/C(=N\Nc1ccccc1)C(=N)N1CCCCC1	-1.69% (inactive)
COC(=O)/C(N=Nc1cccc(C(F)(F)F)c1)=C(\C)O	8.29% (inactive)
O=C(Cn1cnc2ccccc21)N/N=C/c1ccccc1[N+](=O)[O-]	-4.86% (inactive)
O=C(O)CC(C(=O)O)N1C(=O)/C(=C/c2ccc(-c3nc4ccccc4s3)o2)SC1=S (stereo not given)	24.7% (active)
CC1(C)CC(=O)C(C=NCCN2CCN(C(=S)NC3CCCCC3)CC2)=C(O)C1	-1.18% (inactive)
